AmpC nodet inh – Promiscuous and Specific Inhibitors of AmpC Beta-Lactamase (assay without detergent). P00811. AmpC nitrocefin hydrolysis, absorbance 480 nm, no detergent. Potency, µM (titrated, usually from 28.7 µM). 71,000 compounds, 1.8% hits. AID 585, 2007
Target sequence (P00811 whole entry, looked up): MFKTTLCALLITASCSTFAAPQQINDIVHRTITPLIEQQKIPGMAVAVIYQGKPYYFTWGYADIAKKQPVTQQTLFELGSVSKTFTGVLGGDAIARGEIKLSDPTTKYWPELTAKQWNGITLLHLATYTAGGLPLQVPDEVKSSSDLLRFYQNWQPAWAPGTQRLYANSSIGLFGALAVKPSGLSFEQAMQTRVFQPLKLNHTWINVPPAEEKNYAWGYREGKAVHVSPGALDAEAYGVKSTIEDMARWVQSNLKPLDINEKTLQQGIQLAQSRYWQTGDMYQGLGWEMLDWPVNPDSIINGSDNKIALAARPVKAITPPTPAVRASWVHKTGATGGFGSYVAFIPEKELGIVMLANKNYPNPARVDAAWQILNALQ
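AmpC, 20 mM phosphate pH 7.0; 15 min cpd preinc, RT; start with nitrocefin (800 uM stock); A480 kinetic read, 20 s intervals, 4 min. No-enzyme wells = negative control.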
Prx2 Sm inh – Schistosoma Mansoni Peroxiredoxins (Prx2) | S. mansoni Prx2 activity coupled to TGR/GSH (TGR is thioredoxin glutathione reductase), NADPH fluorescence loss, qHTS | 65,000 compounds, 0.07% hits | Potency, µM
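Enzyme mix: 100 uM NADPH, 25 nM TGR, 700 uM GSH, 50 nM Prx2 in 100 mM phosphate pH 7.4, 10 mM EDTA, 0.01% Tween-20. 15 min RT with compound; NADPH/GSH added, H2O2 starts reaction; NADPH fluorescence read 8 min.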
LT uptake inh – qHTS Assay for Anthrax Lethal Toxin Internalization. Potency, µM (highest dose often 40 µM), actives largely listed as inhibitors. AID 912, 2007. Cells, anthrax lethal toxin internalization, FRET ratio (460/530). 70,000 compounds, 0.67% hits; further: nearly all actives have a fitted effect of over 50% in size
AmpC det inh – Promiscuous and Specific Inhibitors of AmpC Beta-Lactamase (assay with detergent). purified AmpC, nitrocefin hydrolysis with detergent. Potency, µM (doses to about 28.7 µM). 71,000 compounds, 0.09% hits; active means well fitted curve in the direction sought with a large enough effect; inconclusive means small, poorly fitted or top-dose-only effect
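E. coli AmpC (5.3 nM) in 20 mM phosphate pH 7.0 with 0.01% Triton X-100, preincubated 15 min RT with compound; nitrocefin (2 uL of 800 uM stock) hydrolysis followed by 480 nm absorbance every 20 s over 4 min.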
Large screens that a line does not name were inactive; [ ] = remark or other dose. In the library only some 2.6% were active in any assay of this set; here they are far more common. Unless noted, the call rests on the fitted dose curve.

O=C(O)[C@@H]1[C@@H]2C[C@H]3c4[nH]c5ccccc5c4CCN3C[C@@H]2CC[C@@H]1O	LT uptake inh inconclusive
CC(C)(C)c1cc(C(=O)/C=C/c2ccc(C(=O)O)cc2)cc(C(C)(C)C)c1	LT uptake inh 13µM (no result: AmpC nodet inh, Prx2 Sm inh, AmpC det inh)
COc1ccc2c(c1)OC13CCN(C)CC1C2C(C(=O)c1ccc(F)cc1)C(=O)N3 (stereo unspecified)	AmpC nodet inh 4µM[single pt active]
NCCC[C@@H](CC(=O)N[C@@H]1CCCC[C@H]1C(=O)N[C@H](CC(=O)N[C@@H](CCC(=O)O)CC(=O)O)Cc1c[nH]c2ccccc12)NC(=O)C[C@H](CO)NC(=O)[C@@H]1CNCC[C@H]1N	none
N#Cc1cccc(-c2nc(NCc3cccnc3)c3ccccc3n2)c1	AmpC nodet inh 0.63µM, LT uptake inh inconclusive, AmpC det inh 10µM
CN(Cc1ccco1)c1ncnc2ccc(-c3ccccc3C(F)(F)F)cc12	LT uptake inh inconclusive
O=C(c1ccncc1)N1CCC[C@@]2(CCN(Cc3ccccc3)C2)C1	none
COc1cccc(Cn2nnc(C(=O)Nc3cc(C)ccc3OC)c2N)c1	AmpC nodet inh 3.98µM[single pt active]
Cc1ccc(C)c(S(=O)(=O)Nc2ccccc2C(=O)Nc2cc(C)on2)c1	AmpC nodet inh 6.3µM, LT uptake inh inconclusive
COC(=O)c1ccc(-c2nn(C)c(=O)c3ccccc23)cc1	AmpC nodet inh 4µM[single pt active]
Cc1ccc(/C(C#N)=C\c2cn(C)c3ccccc23)cc1	LT uptake inh 7.9µM
COc1ccc(OC)c(NC(=O)c2nnn(Cc3ccccc3C)c2N)c1	none
Cc1cccc(NC(=O)CN2C(=O)COc3ccc(Cl)cc32)c1	LT uptake inh inconclusive
C=CCn1c(=O)c(C(=O)Nc2nnc(C)s2)c(O)c2ccccc21	none
N#Cc1nc(-c2ccccc2F)oc1NCc1cccc2c1OCO2	none
COc1ccccc1S(=O)(=O)Cc1ccc(C(=O)NCc2cccnc2)o1	AmpC nodet inh 3.98µM[single pt active]
Cc1ncc(CO)c2cc(S(=O)(=O)c3ccc(F)cc3)c(=O)oc12	AmpC nodet inh 3.98µM[single pt active], Prx2 Sm inh 17
O=C(Nc1ccc2oc(-c3ccccc3F)nc2c1)c1ccc2c(c1)OCCO2	LT uptake inh 10µM
COc1cccc(-c2nccc(-n3ccnc3)n2)c1	AmpC nodet inh 10µM, LT uptake inh inconclusive, AmpC det inh 12.6µM
O=C(CCOc1ccccc1)OCC(=O)c1cc2ccccc2o1	AmpC nodet inh 0.63µM
COc1ccc(Oc2ncc3ncc(=O)n(Cc4cccc(OC)c4)c3n2)cc1	LT uptake inh inconclusive
COc1ccc(Cc2nc(-c3cccs3)no2)cc1OC	AmpC nodet inh 4µM[single pt active]
CNc1nc(-c2ccoc2)nc2ccccc12	none
CCOC(=O)C1CCCN(c2c(NCCCN(C)c3ccccc3)c(=O)c2=O)C1 (stereo unspecified)	LT uptake inh inconclusive
c1ccc(N2CCN(c3ncnc4c3oc3ccccc34)CC2)cc1	LT uptake inh 15.8µM
CCN(CC)C(=O)c1ccc(CS(=O)(=O)c2ccc(OC)cc2)o1	AmpC nodet inh 3.98µM[single pt active]
O=C1C2=C(Nc3cc([N+](=O)[O-])ccc3N2)O[C@@H]1c1c[nH]c2ccc(COc3ccccc3)cc12	none
CN1CCN(c2ccnc(-c3ccoc3)n2)CC1	Prx2 Sm inh inconclusive
O=C1OC(NC(=O)c2ccccc2)C(n2cc(CO)nn2)=C1Cl (stereo unspecified)	LT uptake inh 12.6µM
CCSc1nnc(NC(=O)c2ccc(Br)s2)s1	AmpC nodet inh 10µM (no result: LT uptake inh)
COc1cccc(C2CC(c3ccccc3C)n3nc(N)nc3N2)c1 (stereo unspecified)	AmpC nodet inh 3.98µM[single pt active]
c1ccc2c(NCCN3CCOCC3)nc(-c3ccc4c(c3)OCO4)nc2c1	LT uptake inh inconclusive
Nc1nc(N)c(N=Nc2ccc(C(=O)O)c(O)c2)c(N)n1	none
C=CCCCCCCC=C	none (no result: Prx2 Sm inh)
CCOC(=O)CC(SP(=S)(OC)OC)C(=O)OCC (stereo unspecified)	AmpC nodet inh inconclusive, LT uptake inh inconclusive, AmpC det inh 6.31µM (no result: Prx2 Sm inh)
CC(=O)NCCNc1ncnc2ccc(-c3ccccc3C#N)cc12	none
Cc1cc(C(=O)CSc2nn(-c3ccccc3)c(=S)s2)c(C)n1Cc1ccco1	AmpC nodet inh 13µM, LT uptake inh inconclusive
COc1ccc(CCNC(=O)C2(C)CCC(=O)N2Cc2ccc3c(c2)OCO3)cc1OC (stereo unspecified)	AmpC nodet inh 4µM[single pt active]
COc1cc(S(=O)(=O)NCc2ccc3c(c2)OCO3)ccc1Cl	LT uptake inh inconclusive
COc1ccc(S(=O)(=O)Cc2ccc(C(=O)NC3CC3)o2)cc1	none
CCOC(=O)N1CCC(NC(=O)CCc2c(C)nc3c(c(C)nn3-c3ccccc3)c2C)CC1	AmpC nodet inh 3.98µM[single pt active]
COc1cc(-c2nc(-c3ccc(Br)o3)no2)cc(OC)c1OC	AmpC nodet inh 3.98µM[single pt active]

Source: PubChem BioAssay (National Center for Advancing Translational Sciences (NCATS))
